Reference: PMC7862700, “An all-to-all approach to the identification of sequence-specific readers for epigenetic DNA modifications on cytosine”

Columns and labels:
Assay in all cases: DAPPL (digital affinity profiling via proximity ligation, sequencing); 10 mM Tris-HCl pH 7.5, 50 mM NaCl, 1 mM DTT, 4% glycerol, room temperature, 30 min; GST-TFs on glutathione beads, 16-mer random dsDNA library, 0.1% formaldehyde crosslink after washing; high values mean tight binding
Settings in all cases: protein: recombinant; tags: N-terminal GST; dsDNA, one strand shown
ELK1 = target: T1, ELK1 (Homo sapiens, UniProt P19419 1-428)
T1 sequence: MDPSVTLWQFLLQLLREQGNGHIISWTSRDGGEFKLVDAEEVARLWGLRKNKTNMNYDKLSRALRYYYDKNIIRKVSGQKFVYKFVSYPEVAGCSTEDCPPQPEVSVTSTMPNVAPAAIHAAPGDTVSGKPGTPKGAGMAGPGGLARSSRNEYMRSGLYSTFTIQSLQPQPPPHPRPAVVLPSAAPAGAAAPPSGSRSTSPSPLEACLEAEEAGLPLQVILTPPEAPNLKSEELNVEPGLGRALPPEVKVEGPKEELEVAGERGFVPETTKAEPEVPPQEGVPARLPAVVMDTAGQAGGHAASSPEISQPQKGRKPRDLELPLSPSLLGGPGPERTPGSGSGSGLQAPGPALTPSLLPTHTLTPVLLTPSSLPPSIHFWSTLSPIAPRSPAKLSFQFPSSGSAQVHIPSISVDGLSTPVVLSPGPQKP
Method in brief: (§1)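 Human transcription factors were made in yeast as GST fusions, captured on glutathione beads and barcoded with DNA. With a tag-only sample included, the pool was incubated with 200 nmole of a random double-stranded 16-mer DNA library in Tris/NaCl/DTT/glycerol buffer at room temperature for 30 min, then crosslinked with 0.1% formaldehyde after washing, ligated by proximity, amplified and sequenced. For binding signal, each hexamer's read frequency for a factor is divided by its frequency for the tag-only sample.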

ELK3 = target: T2, ELK3 (Homo sapiens, UniProt P41970 1-407)
T2 sequence: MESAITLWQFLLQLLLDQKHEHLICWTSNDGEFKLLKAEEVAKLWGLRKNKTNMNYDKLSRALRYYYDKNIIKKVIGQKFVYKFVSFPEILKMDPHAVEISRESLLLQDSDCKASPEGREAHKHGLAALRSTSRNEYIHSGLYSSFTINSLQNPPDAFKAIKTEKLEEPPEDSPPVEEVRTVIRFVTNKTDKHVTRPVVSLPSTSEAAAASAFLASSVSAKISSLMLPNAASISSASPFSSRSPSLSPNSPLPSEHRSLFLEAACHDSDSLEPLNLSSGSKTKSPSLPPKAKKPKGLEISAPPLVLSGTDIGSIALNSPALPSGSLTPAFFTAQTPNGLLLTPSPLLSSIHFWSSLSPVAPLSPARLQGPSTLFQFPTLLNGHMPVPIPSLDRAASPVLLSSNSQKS
Method in brief: as §1

FEV = target: T3, FEV (Homo sapiens, UniProt Q99581 1-238)
T3 sequence: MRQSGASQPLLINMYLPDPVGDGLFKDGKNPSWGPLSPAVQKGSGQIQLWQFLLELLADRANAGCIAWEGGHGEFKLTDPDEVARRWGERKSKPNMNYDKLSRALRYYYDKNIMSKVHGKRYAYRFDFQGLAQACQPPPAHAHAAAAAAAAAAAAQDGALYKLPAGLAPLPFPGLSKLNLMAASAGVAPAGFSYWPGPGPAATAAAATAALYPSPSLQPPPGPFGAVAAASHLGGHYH
Method in brief: as §1

ELK4 = target: T4, ELK4 (Homo sapiens, UniProt P28324-2 1-405)
T4 sequence: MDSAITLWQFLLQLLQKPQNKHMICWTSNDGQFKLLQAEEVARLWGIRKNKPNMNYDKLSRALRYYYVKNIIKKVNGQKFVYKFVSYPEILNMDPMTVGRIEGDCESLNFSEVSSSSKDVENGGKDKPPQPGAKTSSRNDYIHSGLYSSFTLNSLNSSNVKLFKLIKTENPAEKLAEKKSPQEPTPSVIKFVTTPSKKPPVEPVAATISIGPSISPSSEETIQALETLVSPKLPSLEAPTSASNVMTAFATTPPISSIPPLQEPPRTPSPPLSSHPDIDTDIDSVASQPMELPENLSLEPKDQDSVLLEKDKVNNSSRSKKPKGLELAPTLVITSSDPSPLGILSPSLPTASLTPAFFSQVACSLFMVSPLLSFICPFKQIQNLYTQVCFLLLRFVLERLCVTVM
Method in brief: as §1

ETV1 = ETV1 (Homo sapiens, UniProt P50549 1-477)
Method in brief: as §1

ETV3L = target: T5, ETV3L (Homo sapiens, UniProt Q6ZN32 1-361)
T5 sequence: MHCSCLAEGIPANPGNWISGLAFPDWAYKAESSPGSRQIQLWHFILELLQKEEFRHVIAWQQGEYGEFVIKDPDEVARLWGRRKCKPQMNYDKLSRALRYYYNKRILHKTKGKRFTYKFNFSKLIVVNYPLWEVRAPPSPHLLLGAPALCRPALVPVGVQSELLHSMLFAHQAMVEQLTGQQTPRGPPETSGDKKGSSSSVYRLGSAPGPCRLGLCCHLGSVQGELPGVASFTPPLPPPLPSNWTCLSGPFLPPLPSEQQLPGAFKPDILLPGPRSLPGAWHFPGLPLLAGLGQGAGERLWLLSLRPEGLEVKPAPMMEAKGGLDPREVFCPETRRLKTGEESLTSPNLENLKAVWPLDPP
Method in brief: as §1

ETV7 = target: T6, ETV7 (Homo sapiens, UniProt Q9Y603 1-341)
T6 sequence: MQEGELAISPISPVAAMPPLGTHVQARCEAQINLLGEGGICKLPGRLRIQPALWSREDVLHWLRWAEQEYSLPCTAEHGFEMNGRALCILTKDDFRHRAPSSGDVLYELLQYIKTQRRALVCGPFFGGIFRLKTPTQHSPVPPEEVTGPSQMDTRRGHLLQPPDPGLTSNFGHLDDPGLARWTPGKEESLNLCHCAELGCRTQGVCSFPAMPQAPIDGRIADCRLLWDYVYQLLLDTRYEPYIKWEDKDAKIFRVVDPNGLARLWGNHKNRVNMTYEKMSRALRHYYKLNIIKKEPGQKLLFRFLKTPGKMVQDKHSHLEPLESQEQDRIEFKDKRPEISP
Method in brief: as §1

GABPA = target: T7, GABPA (Homo sapiens, UniProt Q06546 1-454)
T7 sequence: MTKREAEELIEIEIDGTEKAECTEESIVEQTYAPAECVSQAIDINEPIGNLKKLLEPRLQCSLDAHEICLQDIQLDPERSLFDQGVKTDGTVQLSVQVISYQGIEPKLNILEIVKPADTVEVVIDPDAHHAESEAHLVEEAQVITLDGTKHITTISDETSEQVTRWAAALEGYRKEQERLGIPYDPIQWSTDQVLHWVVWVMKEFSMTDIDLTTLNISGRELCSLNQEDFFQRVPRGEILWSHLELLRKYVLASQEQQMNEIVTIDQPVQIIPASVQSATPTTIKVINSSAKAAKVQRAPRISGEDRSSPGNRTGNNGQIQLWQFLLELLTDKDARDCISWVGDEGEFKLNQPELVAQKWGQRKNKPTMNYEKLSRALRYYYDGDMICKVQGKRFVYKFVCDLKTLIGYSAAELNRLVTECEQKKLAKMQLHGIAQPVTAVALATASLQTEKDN
Method in brief: as §1

ELF3 = target: T8, ELF3 (Homo sapiens, UniProt P78545 1-371)
T8 sequence: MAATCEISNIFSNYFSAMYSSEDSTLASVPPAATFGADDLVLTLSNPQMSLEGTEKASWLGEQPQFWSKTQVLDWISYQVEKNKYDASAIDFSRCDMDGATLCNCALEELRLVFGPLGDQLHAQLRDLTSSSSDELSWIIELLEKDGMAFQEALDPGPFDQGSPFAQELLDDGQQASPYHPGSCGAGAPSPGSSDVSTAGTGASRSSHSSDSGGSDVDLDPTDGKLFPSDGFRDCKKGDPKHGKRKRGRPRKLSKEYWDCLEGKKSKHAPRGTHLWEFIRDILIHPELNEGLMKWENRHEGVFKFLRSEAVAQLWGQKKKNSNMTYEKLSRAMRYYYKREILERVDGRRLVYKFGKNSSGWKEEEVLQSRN
Method in brief: as §1

CRX = CRX (Homo sapiens, UniProt O43186 1-299)
Method in brief: as §1

ETV2 = target: T9, ETV2 (Homo sapiens, UniProt O00321 1-342)
T9 sequence: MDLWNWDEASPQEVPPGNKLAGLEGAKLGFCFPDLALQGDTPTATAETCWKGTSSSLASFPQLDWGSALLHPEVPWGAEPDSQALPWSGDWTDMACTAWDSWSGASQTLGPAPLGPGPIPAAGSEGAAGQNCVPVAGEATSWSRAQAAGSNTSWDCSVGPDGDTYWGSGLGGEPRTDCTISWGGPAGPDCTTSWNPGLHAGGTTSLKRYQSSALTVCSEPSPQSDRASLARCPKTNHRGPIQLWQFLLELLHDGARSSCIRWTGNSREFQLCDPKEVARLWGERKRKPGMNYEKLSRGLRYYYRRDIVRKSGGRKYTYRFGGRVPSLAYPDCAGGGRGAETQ
Method in brief: as §1

Sequence of CRX (O43186 whole entry): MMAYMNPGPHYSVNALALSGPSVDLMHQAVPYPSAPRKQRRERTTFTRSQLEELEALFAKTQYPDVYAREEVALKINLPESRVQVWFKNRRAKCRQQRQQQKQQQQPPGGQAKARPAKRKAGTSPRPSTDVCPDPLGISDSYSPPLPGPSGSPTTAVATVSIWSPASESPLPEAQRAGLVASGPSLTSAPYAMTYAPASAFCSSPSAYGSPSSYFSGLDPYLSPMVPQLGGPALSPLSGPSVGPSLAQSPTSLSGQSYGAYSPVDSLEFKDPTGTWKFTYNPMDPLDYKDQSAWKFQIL
Sequence of ETV1 (P50549 whole entry): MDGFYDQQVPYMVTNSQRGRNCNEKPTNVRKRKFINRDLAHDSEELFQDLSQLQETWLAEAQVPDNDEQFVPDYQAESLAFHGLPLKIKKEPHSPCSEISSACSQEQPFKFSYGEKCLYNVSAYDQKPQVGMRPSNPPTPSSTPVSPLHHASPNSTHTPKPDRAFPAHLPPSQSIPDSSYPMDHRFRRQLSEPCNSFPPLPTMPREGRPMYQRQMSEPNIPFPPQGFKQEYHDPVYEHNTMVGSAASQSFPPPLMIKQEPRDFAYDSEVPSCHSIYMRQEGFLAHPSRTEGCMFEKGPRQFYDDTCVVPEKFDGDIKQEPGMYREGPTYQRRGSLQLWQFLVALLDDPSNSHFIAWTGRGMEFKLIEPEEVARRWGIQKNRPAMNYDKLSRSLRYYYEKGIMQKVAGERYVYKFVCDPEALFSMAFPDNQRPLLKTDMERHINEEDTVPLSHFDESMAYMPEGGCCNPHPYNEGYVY

Question: What does the source list for GTTGCC?
Answer: binding signal (ELK1): 1.01 fold enrichment (6-mer frequency, TF over GST control); binding signal (ELK3): 1 fold enrichment (6-mer frequency, TF over GST control); binding signal (FEV): 1.02 fold enrichment (6-mer frequency, TF over GST control); binding signal (ELK4): 1.07 fold enrichment (6-mer frequency, TF over GST control); binding signal (ETV1): 1.05 fold enrichment (6-mer frequency, TF over GST control); binding signal (ETV3L): 1.03 fold enrichment (6-mer frequency, TF over GST control); binding signal (ETV7): 1.04 fold enrichment (6-mer frequency, TF over GST control)

Question: For AGATGT, which binding signal (ELK1) is on record?
Answer: 1 fold enrichment (6-mer frequency, TF over GST control)

Question: What about the binding signal (GABPA) of the same sequence?
Answer: 1.01 fold enrichment (6-mer frequency, TF over GST control)

Question: And the binding signal (ELF3)?
Answer: 1.04 fold enrichment (6-mer frequency, TF over GST control)

Question: What about the binding signal (ETV3L) of the same sequence?
Answer: 1 fold enrichment (6-mer frequency, TF over GST control)

Question: And the binding signal (ETV7)?
Answer: 1.04 fold enrichment (6-mer frequency, TF over GST control)

Question: How did the binding signal (ELK1) turn out when GATTGA was run?
Answer: 1.01 fold enrichment (6-mer frequency, TF over GST control)

Question: And the binding signal (CRX)?
Answer: 1.11 fold enrichment (6-mer frequency, TF over GST control)

Question: What does the source list for GCGTCA?
Answer: binding signal (ELK4): 1.01 fold enrichment (6-mer frequency, TF over GST control); binding signal (ETV2): 1.06 fold enrichment (6-mer frequency, TF over GST control)
